Data published in PubChem BioAssay.
Inconclusive results are not listed. The source made the active and inactive calls.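 Rule for the calls, unless noted: active = binding below the plate cutoff, the plate median minus 3 SD, with a reading above zero; inconclusive = below the plate cutoff but reading exactly zero; inactive = the rest.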

Columns and labels:
[1] = rapamycin-like changes in RPL19A-GFP expression – cell-based, S. cerevisiae, multiplex flow cytometry, primary screen (AID 1862; in the data active = percent of DMSO control GFP below about 86%;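 note: lower values mimic rapamycin by blocking the RPL19A rise seen in DMSO cells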); details: S. cerevisiae RPL19A-GFP strain, flow cytometry fluorescence, 3 h; at 10 µM; stronger effect = lower value
[2] = TOR pathway GLN3 branch reporter MEP2-GFP changes – S. cerevisiae, multiplex flow cytometry, primary screen (AID 1867;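 active = GFP response, as percent of the DMSO control, above the screen-wide mean plus 3 SD, about 139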;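 note: median GFP channel fluorescence of barcode-gated MEP2-GFP cells measured by flow cytometry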); details: S. cerevisiae MEP2-GFP strain, 3 h, at 10 µM, stronger effect = higher value, 100% means same as DMSO wells
[3] = TOR pathway RTG branch CIT2 reporter changes – S. cerevisiae, GFP fusion, multiplex flow cytometry, primary screen (AID 1870;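 active = percent response above a set limit, the screen-wide mean plus 3 SD, cut at about 130% in these data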;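 note: barcoded CIT2-GFP strain pooled with four other GFP strains with rapamycin as positive control; median GFP fluorescence per well over plate mean of DMSO wells so 100% = DMSO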); details: S. cerevisiae CIT2-GFP expression, 3 h, at 10 µM, stronger effect = higher value
[4] = TOR pathway LAP4-GFP level changes – S. cerevisiae, multiplex flow cytometry, primary screen (AID 1873;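 active = GFP signal, as percent of the solvent control, above the screen mean plus 3 SD, about 149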); details: S. cerevisiae LAP4-GFP expression, 3 h, at 10 µM, stronger effect = higher value
[5] = yeast AGP1-GFP level changes, GLN3 branch – cell-based, multiplex flow cytometry, S. cerevisiae, primary screen (AID 1887;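 active = GFP signal above the screen-wide mean plus 3 SD, that is over about 124.5% of the solvent control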;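 note: AGP1-GFP fusion strain of S. cerevisiae within a five-strain barcoded multiplex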); details: 3 h, at 10 µM, stronger effect = higher value
[6] = reduced mouse 2C T cell binding to pMHC/ICAM-1 vesicles – MLPCN validation set, flow cytometry, LFA-1/ICAM-1 modulator project, pilot screen (AID 2523;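 active = response below a set limit, under 55% cells CD8-positive and vesicle-bound, and CD8 cells' 90th-percentile brightness under 279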;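 for vesicle binding response: mean PE anti-B7-1 fluorescence of CD8+ cells relative to row control; 100% = QL9-loaded vesicles with DMSO vehicle in the same plate row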); details: 2C mouse CD8+ T cells, at 7 µM, stronger effect = lower value; double positive events: measured here: CD8+/vesicle+ event percentage
[7] = target: Integrin beta-1 (Homo sapiens) + Integrin alpha-4 (Homo sapiens) (UniProt P13612+P05556); experiment: alpha4beta1 integrin LIBS antibody binding reduction – U937 cells, HUTS-21 mAb, flow cytometry, validation set, VLA-4 allosteric modulator project, pilot screen (AID 2674;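 active = inhibition above 50%, about 3 SD of the validation set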;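 note: antibody binding induced by the VLA-4 ligand LDV present at three times its Kd; 0% = LDV ligand with antibody and no compound and 100% = antibody without LDV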); details: HUTS-21 LIBS mAb binding, at 6.7 µM, stronger effect = higher value, binding induced by LDV ligand
[8] = calorie-restriction mimetic ROS inhibitors, yeast – validation compound set, pilot screen (AID 2706;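 active = superoxide response below 65% of plate, a cut near 3 SD across the whole screen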;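 note: yeast exposed to compound for one week at 30 degrees C before staining; 100% = mean of all compound wells on the same plate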); details: S. cerevisiae aging, superoxide DHE fluorescence; at 10 µM; stronger effect = lower value
[9] = target: Beta-adrenergic receptor kinase 1 (Homo sapiens) (UniProt P25098); experiment: GRK2 binders displacing RNA aptamer, biochemical, validation, human GRK2, bead flow cytometry (AID 488806;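 active = aptamer binding inhibition above 30%, about 3 SD of noise from non-fluorescent compounds; inactive = inhibition at or below 30%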); details: bead-bound GRK2, FAM-aptamer displacement, at 10 µM, stronger effect = higher value
[10] = target: Beta-2 adrenergic receptor (Homo sapiens) (UniProt P07550); experiment: agonist-induced loss of surface beta2AR – cell-based, FAP fluorogen, flow cytometry, validation set, pilot screen (AID 504459;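 active = percent response above 42, roughly 3 SD of non-fluorescent test compounds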;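 note: agonist-driven loss of surface beta2AR via internalization measured by FAP dye flow cytometry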); details: Am2.2-beta2AR cells, at 10 µM, stronger effect = higher value
[11] = target: AP-2 complex subunit beta (Homo sapiens) (UniProt P63010); experiment: beta-arrestin/AP2 interaction blockers – biochemical, validation set, GST-AP2 beads, flow cytometry, pilot screen (AID 504541;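 active = inhibition above 54%, about 3 SD of non-fluorescent compounds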;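 note: AP2 carries R879A mutation and is captured from E. coli lysate; bead-bound FITC arrestin peptide fluorescence measuring arrestin peptide binding to AP2; 0% = DMSO wells and 100% = excess unlabeled arrestin peptide control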); details: FITC arrestin peptide, at 10 µM, stronger effect = higher value, AP2 beta2 appendage fragment, R879A mutant
[12] = cytosolic pH regulators acting via V-ATPase – S. cerevisiae, pHLuorin, HTS validation (AID 504600; in the data active = response above about 15%;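 note: plate controls were DMSO for no effect and reference compound for full effect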); details: V-ATPase proton transport, at 10 µM, stronger effect = higher value
[13] = test system: anti-desmoglein-3 scFv antibody binding to human DSG3; experiment: blockers of pathogenic pemphigus antibody–desmoglein-3 binding – biochemical, validation compound set, bead-based, flow cytometry, pilot screen (AID 588368); details: Protein G beads, DSG3-Fc, scFv-GFP binding, at 10 µM, stronger effect = lower value;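 note: signal is the median channel fluorescence of bead-bound GFP antibody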
[14] = Nile Red efflux blockade in pump-expressing yeast – validation compound set, multiplex, phenotypic, pilot screen (AID 588506;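 active = efflux inhibition above 0.42, the validation set average plus 4 SD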;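 note: Nile Red retained in cells so higher fluorescence means more efflux inhibition; 0 = negative control wells and 1 = enniatin B 25 µM full block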); details: S. cerevisiae pump-expressing triplex, Nile Red efflux flow cytometry; at 10 µM; stronger effect = higher value; the pumps come from Candida albicans
[15] = target: ATP-binding cassette sub-family B member 6 (Homo sapiens) (UniProt Q9NP58); experiment: blockers of ABCB6-driven porphyrin uptake – K562-ABCB6 cells, flow cytometry, validation set, pilot screen (AID 588550;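 active = inhibition above the screen-wide mean plus 3 SD, about 51%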;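 note: 0% = DMSO wells and 100% = benzethonium chloride 70 µM positive control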); details: K562-ABCB6 porphyrin accumulation, 1 h, at 10 µM, stronger effect = higher value
[16] = AML differentiation inducers, ER-HoxA9 marrow cells – cell-based, GFP/MAC1 double positive, flow cytometry, validation set, primary screen (AID 588685;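 active = differentiation response of at least 50%, scaled between solvent and reference control, from cells with both markers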;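 note: compound exposure lasts four days before antibody staining and flow analysis; 0% = DMSO wells and 100% = 5 µM fulvestrant positive control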); details: stronger effect = higher value, normalized: vehicle 0, fulvestrant 100

Sequence of Beta-adrenergic receptor kinase 1 (Homo sapiens) (P25098 whole entry, looked up): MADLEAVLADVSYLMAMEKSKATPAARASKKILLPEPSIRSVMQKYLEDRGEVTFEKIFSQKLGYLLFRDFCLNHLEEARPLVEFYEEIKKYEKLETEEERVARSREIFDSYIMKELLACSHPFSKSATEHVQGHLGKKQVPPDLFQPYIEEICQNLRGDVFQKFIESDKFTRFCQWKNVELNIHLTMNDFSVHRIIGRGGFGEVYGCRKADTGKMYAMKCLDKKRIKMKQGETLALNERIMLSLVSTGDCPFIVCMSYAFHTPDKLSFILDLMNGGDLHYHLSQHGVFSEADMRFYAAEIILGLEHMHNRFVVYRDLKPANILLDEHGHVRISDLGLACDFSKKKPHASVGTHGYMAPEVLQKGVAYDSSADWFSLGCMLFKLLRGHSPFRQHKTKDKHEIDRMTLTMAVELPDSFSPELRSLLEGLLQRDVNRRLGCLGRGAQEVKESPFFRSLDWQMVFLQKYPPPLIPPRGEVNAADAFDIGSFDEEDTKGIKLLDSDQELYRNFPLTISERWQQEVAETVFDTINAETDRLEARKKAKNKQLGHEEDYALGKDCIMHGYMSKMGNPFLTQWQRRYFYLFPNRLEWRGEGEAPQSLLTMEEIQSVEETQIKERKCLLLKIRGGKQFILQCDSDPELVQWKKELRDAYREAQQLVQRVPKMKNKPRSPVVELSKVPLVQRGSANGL
Sequence of AP-2 complex subunit beta (Homo sapiens) (P63010 whole entry, looked up, the tested form may be a part, one chain of several): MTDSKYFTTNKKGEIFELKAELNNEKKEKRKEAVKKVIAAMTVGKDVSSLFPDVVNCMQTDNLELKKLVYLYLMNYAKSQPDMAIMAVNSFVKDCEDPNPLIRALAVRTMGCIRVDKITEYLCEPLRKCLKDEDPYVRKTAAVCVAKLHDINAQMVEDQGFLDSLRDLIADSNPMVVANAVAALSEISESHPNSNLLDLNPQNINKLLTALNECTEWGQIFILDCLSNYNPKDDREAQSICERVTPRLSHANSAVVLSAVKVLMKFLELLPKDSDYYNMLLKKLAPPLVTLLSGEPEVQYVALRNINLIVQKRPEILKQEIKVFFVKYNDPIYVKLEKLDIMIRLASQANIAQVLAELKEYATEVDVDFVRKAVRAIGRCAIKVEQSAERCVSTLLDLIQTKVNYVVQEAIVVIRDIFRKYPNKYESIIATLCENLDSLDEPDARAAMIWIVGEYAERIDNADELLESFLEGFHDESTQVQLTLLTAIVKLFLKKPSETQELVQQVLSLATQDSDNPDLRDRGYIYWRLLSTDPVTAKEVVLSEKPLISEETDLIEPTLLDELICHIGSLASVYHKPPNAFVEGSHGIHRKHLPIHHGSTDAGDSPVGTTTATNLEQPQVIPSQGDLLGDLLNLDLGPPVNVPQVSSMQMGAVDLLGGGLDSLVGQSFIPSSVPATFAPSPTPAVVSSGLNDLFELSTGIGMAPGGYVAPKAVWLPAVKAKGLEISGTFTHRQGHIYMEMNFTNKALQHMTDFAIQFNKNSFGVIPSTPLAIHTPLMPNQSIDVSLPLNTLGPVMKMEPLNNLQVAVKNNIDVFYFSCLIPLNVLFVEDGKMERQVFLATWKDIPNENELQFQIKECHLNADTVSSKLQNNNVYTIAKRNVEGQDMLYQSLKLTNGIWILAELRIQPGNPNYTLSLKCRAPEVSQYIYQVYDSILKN
Sequence of ATP-binding cassette sub-family B member 6 (Homo sapiens) (Q9NP58 whole entry, looked up): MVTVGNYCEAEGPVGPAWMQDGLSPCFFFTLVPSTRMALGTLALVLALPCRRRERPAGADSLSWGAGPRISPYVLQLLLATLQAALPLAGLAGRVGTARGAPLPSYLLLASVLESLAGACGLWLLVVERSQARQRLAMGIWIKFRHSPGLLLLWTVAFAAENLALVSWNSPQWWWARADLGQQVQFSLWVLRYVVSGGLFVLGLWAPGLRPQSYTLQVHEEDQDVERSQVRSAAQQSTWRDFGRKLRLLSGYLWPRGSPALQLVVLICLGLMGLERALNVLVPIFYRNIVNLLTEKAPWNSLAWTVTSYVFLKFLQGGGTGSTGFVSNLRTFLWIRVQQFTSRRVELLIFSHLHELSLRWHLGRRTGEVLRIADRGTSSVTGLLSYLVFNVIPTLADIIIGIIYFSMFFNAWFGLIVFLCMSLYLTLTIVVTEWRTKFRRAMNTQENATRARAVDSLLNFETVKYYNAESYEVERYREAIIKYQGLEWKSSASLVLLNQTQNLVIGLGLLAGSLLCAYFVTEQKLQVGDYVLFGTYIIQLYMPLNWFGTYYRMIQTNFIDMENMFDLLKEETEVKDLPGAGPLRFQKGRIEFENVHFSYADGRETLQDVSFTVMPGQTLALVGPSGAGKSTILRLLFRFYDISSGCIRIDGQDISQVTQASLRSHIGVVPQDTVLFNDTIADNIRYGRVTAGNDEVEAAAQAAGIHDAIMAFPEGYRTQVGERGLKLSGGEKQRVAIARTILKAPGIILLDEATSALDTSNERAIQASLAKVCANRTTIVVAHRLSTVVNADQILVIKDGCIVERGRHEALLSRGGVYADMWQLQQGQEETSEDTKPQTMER
Sequence of Beta-2 adrenergic receptor (Homo sapiens) (P07550 whole entry, looked up): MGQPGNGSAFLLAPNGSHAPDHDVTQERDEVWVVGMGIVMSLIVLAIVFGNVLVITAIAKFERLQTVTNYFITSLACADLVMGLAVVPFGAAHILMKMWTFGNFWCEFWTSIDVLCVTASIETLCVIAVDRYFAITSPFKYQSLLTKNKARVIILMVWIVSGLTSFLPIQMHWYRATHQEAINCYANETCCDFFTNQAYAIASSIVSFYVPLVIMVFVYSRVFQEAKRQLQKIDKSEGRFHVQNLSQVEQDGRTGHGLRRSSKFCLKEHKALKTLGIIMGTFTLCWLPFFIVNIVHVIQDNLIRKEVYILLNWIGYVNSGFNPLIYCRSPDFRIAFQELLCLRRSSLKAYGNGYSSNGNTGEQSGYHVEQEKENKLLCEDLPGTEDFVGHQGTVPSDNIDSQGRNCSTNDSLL
Sequence of Integrin beta-1 (Homo sapiens) + Integrin alpha-4 (Homo sapiens) (P05556 whole entry, looked up): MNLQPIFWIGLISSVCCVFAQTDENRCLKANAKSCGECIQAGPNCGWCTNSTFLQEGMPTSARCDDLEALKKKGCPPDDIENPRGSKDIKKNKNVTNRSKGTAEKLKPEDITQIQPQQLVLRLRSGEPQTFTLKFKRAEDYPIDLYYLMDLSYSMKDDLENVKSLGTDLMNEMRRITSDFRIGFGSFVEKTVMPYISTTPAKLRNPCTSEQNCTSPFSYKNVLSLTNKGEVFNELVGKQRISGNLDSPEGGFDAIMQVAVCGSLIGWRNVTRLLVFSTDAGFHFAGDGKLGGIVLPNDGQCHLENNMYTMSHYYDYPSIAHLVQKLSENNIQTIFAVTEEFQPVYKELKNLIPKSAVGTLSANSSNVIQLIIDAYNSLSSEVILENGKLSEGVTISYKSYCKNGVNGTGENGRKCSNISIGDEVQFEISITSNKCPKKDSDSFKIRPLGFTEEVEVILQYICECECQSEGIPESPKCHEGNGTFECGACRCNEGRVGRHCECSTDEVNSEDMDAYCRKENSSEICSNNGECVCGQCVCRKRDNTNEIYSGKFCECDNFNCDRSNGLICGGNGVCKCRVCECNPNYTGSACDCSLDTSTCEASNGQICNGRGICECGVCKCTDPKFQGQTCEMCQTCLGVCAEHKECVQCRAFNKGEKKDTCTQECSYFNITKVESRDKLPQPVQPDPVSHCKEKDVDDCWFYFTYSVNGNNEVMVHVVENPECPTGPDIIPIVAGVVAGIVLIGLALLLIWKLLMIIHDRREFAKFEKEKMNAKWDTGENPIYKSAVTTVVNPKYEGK
Sequence of Integrin beta-1 (Homo sapiens) + Integrin alpha-4 (Homo sapiens) (P13612 whole entry, looked up): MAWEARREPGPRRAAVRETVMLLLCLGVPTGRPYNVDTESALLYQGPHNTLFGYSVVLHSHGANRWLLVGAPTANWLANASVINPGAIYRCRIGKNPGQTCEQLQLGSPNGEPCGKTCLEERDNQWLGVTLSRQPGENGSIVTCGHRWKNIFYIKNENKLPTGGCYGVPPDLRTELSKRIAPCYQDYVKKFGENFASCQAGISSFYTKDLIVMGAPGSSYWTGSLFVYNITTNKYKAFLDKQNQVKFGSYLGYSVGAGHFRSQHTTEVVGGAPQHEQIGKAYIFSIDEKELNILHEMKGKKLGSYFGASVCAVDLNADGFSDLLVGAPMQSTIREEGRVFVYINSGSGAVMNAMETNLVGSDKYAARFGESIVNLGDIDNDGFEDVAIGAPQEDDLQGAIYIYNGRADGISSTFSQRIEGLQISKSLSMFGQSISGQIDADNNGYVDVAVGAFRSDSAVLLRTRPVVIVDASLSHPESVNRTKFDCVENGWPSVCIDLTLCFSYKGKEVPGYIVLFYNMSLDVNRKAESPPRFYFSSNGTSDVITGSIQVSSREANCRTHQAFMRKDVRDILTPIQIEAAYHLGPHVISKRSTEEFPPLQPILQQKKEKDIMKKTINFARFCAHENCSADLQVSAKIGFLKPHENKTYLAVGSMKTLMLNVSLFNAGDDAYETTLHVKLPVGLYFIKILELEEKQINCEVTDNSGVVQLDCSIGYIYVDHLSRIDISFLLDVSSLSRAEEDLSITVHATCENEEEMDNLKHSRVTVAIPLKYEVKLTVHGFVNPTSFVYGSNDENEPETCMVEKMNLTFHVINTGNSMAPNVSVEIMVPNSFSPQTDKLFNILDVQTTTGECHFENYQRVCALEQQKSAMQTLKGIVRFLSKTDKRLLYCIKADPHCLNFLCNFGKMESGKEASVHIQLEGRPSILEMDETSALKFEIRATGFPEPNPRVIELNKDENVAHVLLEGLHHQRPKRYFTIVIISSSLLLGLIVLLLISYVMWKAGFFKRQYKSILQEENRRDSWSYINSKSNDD

| SMILES | percent of DMSO control GFP [1] | GFP response vs DMSO [2] | percent response of DMSO control [3] | GFP response vs DMSO [4] | GFP response, % of DMSO [5] | double positive events [6] | vesicle binding response [6] | inhibition [7] | superoxide response (% of plate) [8] | aptamer binding inhibition [9] | response [10] | inhibition [11] | response [12] | binding (% of control) [13] | efflux inhibition (fraction of control) [14] | inhibition [15] | differentiation response [16] |
| --- | --- | --- | --- | --- | --- | --- | --- | --- | --- | --- | --- | --- | --- | --- | --- | --- | --- |
| Cn1c(=O)c2c(ncn2CCO)n(C)c1=O | 102% (inactive) | 112% (inactive) | 116% (inactive) | 88.6% (inactive) | 101% (inactive) | 63.6% | 250% (inactive) | -32.3% (inactive) | 98.5% (inactive) | -2% (inactive) | 15.1% (inactive) | -1.93% (inactive) | 0.08% (inactive) | 106% (inactive) | -0.17 (inactive) | 6% (inactive) | 1.64% (inactive) |
| O=C(N/N=C\c1cc([N+](=O)[O-])ccc1N1CCOCC1)c1ccccn1 | 107% (inactive) | 102% (inactive) | 107% (inactive) | 100% (inactive) | 103% (inactive) | 59.8% | 142% (inactive) | -7.79% (inactive) | 104% (inactive) | -2% (inactive) | -1.25% (inactive) | 1.39% (inactive) | 4.27% (inactive) | 102% (inactive) | 0.35 (inactive) | -1% (inactive) | -11.9% (inactive) |
| COc1c(O)ccc2c1CN1CCc3cc4c(cc3C1C2)OCO4 (stereo not drawn) | 107% (inactive) | 112% (inactive) | 93.9% (inactive) | 130% (inactive) | 103% (inactive) | 61.6% | 157% (inactive) | – | 92.6% (inactive) | 1% (inactive) | 24.6% (inactive) | 30.3% (inactive) | -1.39% (inactive) | 99.7% (inactive) | 0.66 (active) | -25% (inactive) | 23.2% (inactive) |
| C#CCN1C(=O)C(O)(c2c(C)[nH]c3ccccc23)c2ccccc21 (stereo not drawn) | 103% (inactive) | 106% (inactive) | 96% (inactive) | 103% (inactive) | 100% (inactive) | 65% | 220% (inactive) | -0.31% (inactive) | 96.9% (inactive) | 3% (inactive) | 1% (inactive) | 2.17% (inactive) | -0.83% (inactive) | 100% (inactive) | -0.44 (inactive) | 3% (inactive) | 0% (inactive) |
| CC(=O)Nc1ccc2[nH]c(C)c(CC=C(Cl)Cl)c(=O)c2c1 | 105% (inactive) | 113% (inactive) | 93.9% (inactive) | 87.3% (inactive) | 94.8% (inactive) | 61.1% | 146% (inactive) | 12.6% (inactive) | 110% (inactive) | 4% (inactive) | 5.01% (inactive) | -17.8% (inactive) | 0.46% (inactive) | 97.9% (inactive) | 0.14 (inactive) | 11% (inactive) | -5.68% (inactive) |
| Cc1ccccc1N1C(N)=NC(N)=NC1(C)C | 102% (inactive) | 103% (inactive) | 108% (inactive) | 94.8% (inactive) | 104% (inactive) | 63% | 135% (inactive) | -9.13% (inactive) | 96.3% (inactive) | 0% (inactive) | 7.98% (inactive) | -7.13% (inactive) | 1.38% (inactive) | 104% (inactive) | -0.28 (inactive) | 20% (inactive) | -19.2% (inactive) |
| Cn1cc(C2N3CC4(C)CN2CC(C)(C3)C4=O)c2ccccc21 (stereo not drawn) | 102% (inactive) | 107% (inactive) | 98.9% (inactive) | 94% (inactive) | 104% (inactive) | 50.6% | 485% (inactive) | 0.58% (inactive) | 101% (inactive) | 2% (inactive) | -3.83% (inactive) | -3.74% (inactive) | -6.53% (inactive) | 95.1% (inactive) | -0.01 (inactive) | -4% (inactive) | -7.57% (inactive) |
